In PubChem BioAssay (EPA / NIEHS):
Several values for one entry are separate records, joined by “and”; a condition that tells them apart may be missing. Equal entries are not always repeated. Inconclusive results are not listed. Activity calls are given as the source filed them. How the source made its calls: active means hit-call score of the fitted dose curve at least 0.9, where 1 is the maximum; inconclusive means response in the unintended direction; inactive means score below 0.9.

Experiments:
[1] = biological target: human Matrix Metalloproteinase-9 (MMP9), MMP9 (gene 4318) (UniProt P14780); assay: NVS_ENZ_hMMP9: NovaScreen (NVS) Enzymatic Assay for human Matrix Metalloproteinase-9 (MMP9) (AID 2283190);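 further: cell-free recombinant MMP9 protease activity read by fluorescent substrate signal; active means inhibition seen as loss of fluorescence signal versus DMSO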
Sequence of human Matrix Metalloproteinase-9 (MMP9), MMP9 (gene 4318) (P14780 whole entry, looked up): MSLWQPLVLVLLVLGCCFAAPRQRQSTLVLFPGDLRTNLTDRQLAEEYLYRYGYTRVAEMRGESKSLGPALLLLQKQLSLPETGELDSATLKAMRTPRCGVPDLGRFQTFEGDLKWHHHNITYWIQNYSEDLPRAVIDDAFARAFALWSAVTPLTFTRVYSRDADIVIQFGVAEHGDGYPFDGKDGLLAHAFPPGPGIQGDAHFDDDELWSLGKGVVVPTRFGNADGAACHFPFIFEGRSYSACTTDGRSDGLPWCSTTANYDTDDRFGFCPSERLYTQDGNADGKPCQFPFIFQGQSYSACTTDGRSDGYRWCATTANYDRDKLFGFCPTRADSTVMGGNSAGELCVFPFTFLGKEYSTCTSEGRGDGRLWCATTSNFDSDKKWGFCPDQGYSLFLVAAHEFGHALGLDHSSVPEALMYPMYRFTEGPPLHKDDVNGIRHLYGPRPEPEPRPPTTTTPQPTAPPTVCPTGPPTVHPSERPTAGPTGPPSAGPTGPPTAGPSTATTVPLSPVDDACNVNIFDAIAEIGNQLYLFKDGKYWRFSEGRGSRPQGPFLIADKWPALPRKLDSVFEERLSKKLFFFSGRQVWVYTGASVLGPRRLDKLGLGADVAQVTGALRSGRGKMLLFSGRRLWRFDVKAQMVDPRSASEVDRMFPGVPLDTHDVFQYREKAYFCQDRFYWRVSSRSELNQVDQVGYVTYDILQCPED
In short: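 Cell-free fluorescence-intensity enzyme activity assay using extracted protein, read 1 h after dosing. Loss of signal versus DMSO baseline indicates inhibition; primary screen in duplicate at 25 uM, actives followed up in concentration series.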

[2] = biological target: human Phosphodiesterase 10 (PDE10), PDE10A (gene 10846) (UniProt Q9Y233); assay: NVS_ENZ_hPDE10: NovaScreen (NVS) Enzymatic Assay for human Phosphodiesterase 10 (PDE10) (AID 2283195)
Sequence of human Phosphodiesterase 10 (PDE10), PDE10A (gene 10846) (Q9Y233 whole entry, looked up): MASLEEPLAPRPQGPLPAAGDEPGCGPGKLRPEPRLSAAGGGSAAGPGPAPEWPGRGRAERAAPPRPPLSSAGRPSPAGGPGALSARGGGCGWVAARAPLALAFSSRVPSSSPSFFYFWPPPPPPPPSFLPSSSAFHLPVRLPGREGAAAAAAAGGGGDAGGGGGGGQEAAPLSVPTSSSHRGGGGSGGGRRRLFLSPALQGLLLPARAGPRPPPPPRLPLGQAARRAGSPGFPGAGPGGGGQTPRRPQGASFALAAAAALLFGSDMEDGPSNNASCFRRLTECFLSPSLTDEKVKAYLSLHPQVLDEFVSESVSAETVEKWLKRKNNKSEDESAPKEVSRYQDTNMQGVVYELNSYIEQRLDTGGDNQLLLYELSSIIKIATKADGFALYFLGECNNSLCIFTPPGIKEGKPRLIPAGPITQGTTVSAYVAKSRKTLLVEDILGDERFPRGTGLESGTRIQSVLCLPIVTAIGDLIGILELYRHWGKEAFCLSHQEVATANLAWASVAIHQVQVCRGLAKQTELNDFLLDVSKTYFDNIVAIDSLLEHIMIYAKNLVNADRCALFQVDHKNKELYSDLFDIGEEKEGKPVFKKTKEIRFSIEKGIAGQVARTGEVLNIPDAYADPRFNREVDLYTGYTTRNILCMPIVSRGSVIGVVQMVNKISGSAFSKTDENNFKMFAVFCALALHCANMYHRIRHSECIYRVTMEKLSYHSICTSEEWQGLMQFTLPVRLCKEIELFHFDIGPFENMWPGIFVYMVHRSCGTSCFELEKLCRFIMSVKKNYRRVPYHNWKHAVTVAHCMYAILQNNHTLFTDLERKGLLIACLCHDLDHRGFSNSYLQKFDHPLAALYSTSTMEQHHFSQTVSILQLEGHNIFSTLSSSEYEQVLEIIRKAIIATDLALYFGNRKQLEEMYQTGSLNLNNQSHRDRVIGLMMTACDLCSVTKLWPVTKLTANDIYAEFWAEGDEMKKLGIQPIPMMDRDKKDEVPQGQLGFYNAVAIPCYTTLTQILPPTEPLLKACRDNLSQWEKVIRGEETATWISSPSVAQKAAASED
In short: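 Recombinant human PDE10 with fluorescent substrate, 1 h, product separated by electrophoretic mobility shift. Loss of enzyme activity fitted against DMSO; initial screen 25 uM in duplicate, actives run to 50 uM maximum.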

[3] = biological target: human Mitogen-Activated Protein Kinase 1 (MAPK 1), MAPK1 (gene 5594) (UniProt P28482); assay: NVS_ENZ_hMAPK1: NovaScreen (NVS) Enzymatic Assay for human Mitogen-Activated Protein Kinase 1 (MAPK 1) (AID 2283175)
Sequence of human Mitogen-Activated Protein Kinase 1 (MAPK 1), MAPK1 (gene 5594) (P28482 whole entry, looked up): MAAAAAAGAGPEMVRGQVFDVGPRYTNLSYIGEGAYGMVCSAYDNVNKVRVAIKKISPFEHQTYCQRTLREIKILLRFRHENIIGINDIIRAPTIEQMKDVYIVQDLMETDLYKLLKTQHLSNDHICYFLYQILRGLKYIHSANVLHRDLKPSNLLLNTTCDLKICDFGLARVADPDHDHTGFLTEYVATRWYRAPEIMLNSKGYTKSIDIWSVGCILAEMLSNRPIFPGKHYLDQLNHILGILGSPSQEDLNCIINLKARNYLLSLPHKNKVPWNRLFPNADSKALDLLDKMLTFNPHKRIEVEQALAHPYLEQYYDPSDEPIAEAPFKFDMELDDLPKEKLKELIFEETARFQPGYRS
In short: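 Cell-free recombinant human MAPK1 enzymatic assay, fluorescence/electrophoretic mobility shift read at 1 h; loss of signal vs DMSO. Primary screen in duplicate at 25 uM; actives (e.g. ≥30% inhibition) run as concentration-response up to 50 uM.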

[4] = biological target: human Phosphodiesterase 5 (PDE5), PDE5A (gene 8654) (UniProt O76074); assay: NVS_ENZ_hPDE5: NovaScreen (NVS) Enzymatic Assay for human Phosphodiesterase 5 (PDE5) (AID 2283194)
In short: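 Recombinant human PDE5 with specific substrate, read 1 h after dosing by fluorescence with electrophoretic mobility-shift separation of substrate and product. Initial single-concentration duplicate screen at 25 uM, actives followed in concentration series; loss of activity versus DMSO.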

[5] = biological target: human LYN Proto-Oncogene, Src family Tyrosine Kinase (LynA), LYN (gene 4067) (UniProt P07948); assay: NVS_ENZ_hLynA: NovaScreen (NVS) Enzymatic Assay for human LYN Proto-Oncogene, Src family Tyrosine Kinase (LynA) (AID 2283173)
In short: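 Recombinant kinase with fluorescent substrate; product separated from substrate by electrophoretic mobility shift and read 1 h after dosing. Duplicate screen at 25 uM, then concentration-response up to 50 uM; activity scored as signal loss against DMSO.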

[6] = biological target: Mitogen-activated protein kinase 3 (Homo sapiens) (UniProt P27361); assay: NVS_ENZ_hMAPK3: NovaScreen (NVS) Enzymatic Assay for human Mitogen-Activated Protein Kinase 3 (MAPK 3) (AID 2283177)
Sequence of Mitogen-activated protein kinase 3 (Homo sapiens) (P27361 whole entry, looked up): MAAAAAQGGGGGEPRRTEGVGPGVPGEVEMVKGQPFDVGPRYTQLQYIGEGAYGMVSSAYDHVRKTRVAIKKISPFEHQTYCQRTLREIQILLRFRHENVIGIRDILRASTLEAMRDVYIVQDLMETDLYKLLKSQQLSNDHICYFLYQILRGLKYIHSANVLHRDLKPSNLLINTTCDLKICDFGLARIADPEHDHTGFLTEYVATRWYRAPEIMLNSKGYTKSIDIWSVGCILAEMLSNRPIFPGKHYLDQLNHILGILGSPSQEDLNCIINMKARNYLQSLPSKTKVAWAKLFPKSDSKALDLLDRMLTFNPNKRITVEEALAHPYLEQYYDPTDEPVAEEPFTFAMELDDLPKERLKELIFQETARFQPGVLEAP
In short: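 Cell-free enzymatic assay with recombinant protein and specific substrate; fluorescence and electrophoretic mobility shift read-out 1 h after dosing. Primary screen duplicate at 25 uM; actives then run in concentration-response up to 50 uM, loss of signal versus DMSO.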

[7] = biological target: human MAP Kinase-Activated Protein Kinase 2 (MAPKAPK2), MAPKAPK2 (gene 9261) (UniProt P49137); assay: NVS_ENZ_hMAPKAPK2: NovaScreen (NVS) Enzymatic Assay for human MAP Kinase-Activated Protein Kinase 2 (MAPKAPK2) (AID 2283178)
Sequence of human MAP Kinase-Activated Protein Kinase 2 (MAPKAPK2), MAPKAPK2 (gene 9261) (P49137 whole entry, looked up): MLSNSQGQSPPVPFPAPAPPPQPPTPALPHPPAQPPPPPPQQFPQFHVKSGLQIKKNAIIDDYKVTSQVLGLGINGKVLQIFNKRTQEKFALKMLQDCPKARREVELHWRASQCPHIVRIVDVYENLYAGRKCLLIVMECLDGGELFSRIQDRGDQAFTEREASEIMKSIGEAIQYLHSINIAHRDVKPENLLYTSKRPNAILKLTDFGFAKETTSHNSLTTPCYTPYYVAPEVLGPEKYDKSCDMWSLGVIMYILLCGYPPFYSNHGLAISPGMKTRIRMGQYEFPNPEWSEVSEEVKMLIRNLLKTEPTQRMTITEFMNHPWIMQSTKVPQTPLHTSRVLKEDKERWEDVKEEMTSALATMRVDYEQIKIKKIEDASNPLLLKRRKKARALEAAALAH
In short: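 Cell-free recombinant human MAPKAPK2 activity measured by fluorescence with electrophoretic mobility shift separation of substrate and product, 1 hr after dosing. Loss of signal versus DMSO; primary screen at 25 uM, concentration-response up to 50 uM.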

[8] = biological target: human MET Proto-Oncogene, Receptor Tyrosine Kinase (MET), MET (gene 4233) (UniProt P08581); assay: NVS_ENZ_hMet: NovaScreen (NVS) Enzymatic Assay for human MET Proto-Oncogene, Receptor Tyrosine Kinase (MET) (AID 2283180)
Sequence of human MET Proto-Oncogene, Receptor Tyrosine Kinase (MET), MET (gene 4233) (P08581 whole entry, looked up): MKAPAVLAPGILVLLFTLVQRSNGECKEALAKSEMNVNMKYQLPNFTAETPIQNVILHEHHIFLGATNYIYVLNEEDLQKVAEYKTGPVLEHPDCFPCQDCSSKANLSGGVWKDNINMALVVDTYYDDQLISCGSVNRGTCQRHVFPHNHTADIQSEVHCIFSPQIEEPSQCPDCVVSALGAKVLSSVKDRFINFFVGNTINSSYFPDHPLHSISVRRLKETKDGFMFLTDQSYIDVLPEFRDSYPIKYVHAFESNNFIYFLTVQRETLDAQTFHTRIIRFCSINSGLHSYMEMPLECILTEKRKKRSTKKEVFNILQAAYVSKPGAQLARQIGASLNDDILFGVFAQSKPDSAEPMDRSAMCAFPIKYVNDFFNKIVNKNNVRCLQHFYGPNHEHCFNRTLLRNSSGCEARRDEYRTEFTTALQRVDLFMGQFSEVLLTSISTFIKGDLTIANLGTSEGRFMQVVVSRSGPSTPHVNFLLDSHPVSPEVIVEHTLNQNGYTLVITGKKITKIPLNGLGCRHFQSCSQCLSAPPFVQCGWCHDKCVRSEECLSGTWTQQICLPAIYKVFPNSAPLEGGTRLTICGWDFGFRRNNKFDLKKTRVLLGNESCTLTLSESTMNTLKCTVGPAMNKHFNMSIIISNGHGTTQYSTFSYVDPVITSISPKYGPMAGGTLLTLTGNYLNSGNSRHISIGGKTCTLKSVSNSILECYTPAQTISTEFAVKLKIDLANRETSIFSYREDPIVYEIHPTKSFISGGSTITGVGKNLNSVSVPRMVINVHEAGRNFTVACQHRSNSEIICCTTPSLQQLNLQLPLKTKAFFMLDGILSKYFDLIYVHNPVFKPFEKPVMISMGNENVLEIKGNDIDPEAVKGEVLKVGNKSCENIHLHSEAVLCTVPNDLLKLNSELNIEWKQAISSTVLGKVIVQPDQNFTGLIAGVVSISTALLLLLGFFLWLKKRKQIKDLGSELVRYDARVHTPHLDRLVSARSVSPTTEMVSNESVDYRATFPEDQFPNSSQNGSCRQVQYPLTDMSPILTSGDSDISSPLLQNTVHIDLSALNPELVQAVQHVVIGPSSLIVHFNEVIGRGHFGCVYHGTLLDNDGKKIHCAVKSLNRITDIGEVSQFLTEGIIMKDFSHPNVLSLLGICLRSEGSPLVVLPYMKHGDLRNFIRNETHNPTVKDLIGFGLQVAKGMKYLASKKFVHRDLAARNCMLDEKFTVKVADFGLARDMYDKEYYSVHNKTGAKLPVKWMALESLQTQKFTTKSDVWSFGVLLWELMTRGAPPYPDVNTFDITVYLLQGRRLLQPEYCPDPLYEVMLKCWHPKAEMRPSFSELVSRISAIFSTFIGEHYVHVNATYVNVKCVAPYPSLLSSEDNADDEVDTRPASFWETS
In short: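 Cell-free MET kinase assay using recombinant protein and fluorescent substrate, with mobility-shift separation; read 1 h after dosing. Primary duplicate at 25 uM; actives in singleton concentration-response to 50 uM maximum. Signal loss versus DMSO.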

[9] = biological target: human p21 Activated Kinase 4 (PAK4), PAK4 (gene 10298) (UniProt O96013); assay: NVS_ENZ_hPAK4: NovaScreen (NVS) Enzymatic Assay for human p21 Activated Kinase 4 (PAK4) (AID 2283189)
Sequence of human p21 Activated Kinase 4 (PAK4), PAK4 (gene 10298) (O96013 whole entry, looked up): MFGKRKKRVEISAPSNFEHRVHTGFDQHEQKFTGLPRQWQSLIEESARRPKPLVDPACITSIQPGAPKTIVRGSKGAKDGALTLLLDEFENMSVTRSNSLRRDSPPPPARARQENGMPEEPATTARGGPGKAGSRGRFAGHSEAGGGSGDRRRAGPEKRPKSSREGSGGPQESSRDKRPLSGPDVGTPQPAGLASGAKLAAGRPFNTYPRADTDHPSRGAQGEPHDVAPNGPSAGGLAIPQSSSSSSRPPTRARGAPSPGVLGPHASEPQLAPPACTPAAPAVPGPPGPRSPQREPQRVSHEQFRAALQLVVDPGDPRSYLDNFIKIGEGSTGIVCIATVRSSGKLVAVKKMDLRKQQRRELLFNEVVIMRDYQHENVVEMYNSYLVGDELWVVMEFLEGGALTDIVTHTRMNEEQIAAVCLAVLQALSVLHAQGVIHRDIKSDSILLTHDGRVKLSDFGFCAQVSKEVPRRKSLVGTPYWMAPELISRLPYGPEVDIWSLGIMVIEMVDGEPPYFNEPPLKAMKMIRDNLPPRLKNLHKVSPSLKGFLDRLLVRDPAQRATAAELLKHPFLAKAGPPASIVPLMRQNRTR
In short: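 Cell-free recombinant human PAK4 activity assay; fluorescent substrate and product separated by electrophoretic mobility shift, read 1 h after dosing. Initially tested in duplicate at 25 uM, relative to DMSO baseline.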

[10] = biological target: human Phosphodiesterase 4A1 (PDE4A1), PDE4A (gene 5141) (UniProt P27815); assay: NVS_ENZ_hPDE4A1: NovaScreen (NVS) Enzymatic Assay for human Phosphodiesterase 4A1 (PDE4A1) (AID 2283191)
In short: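 Cell-free recombinant human PDE4A1 with fluorescent substrate; product separated by electrophoretic mobility shift, 1 h. Screened at 25 uM, then up to 50 uM in concentration-response; loss of signal fitted against DMSO.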

[11] = biological target: cAMP-dependent protein kinase catalytic subunit alpha (Homo sapiens) (UniProt P17612); assay: NVS_ENZ_hPKA: NovaScreen (NVS) Enzymatic Assay for human Protein Kinase A (PKA) (AID 2283192)
In short: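 Recombinant human PKA with specific fluorescent substrate, product separated by electrophoretic mobility shift, read 1 h after dosing. Primary screen at 25 uM in duplicate; actives then run in concentration-response up to 50 uM, activity relative to DMSO.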

[12] = biological target: human Protein Phosphatase, Mg2+/Mn2+ Dependent 1A (PPM1A), PPM1A (gene 5494) (UniProt P35813); assay: NVS_ENZ_hPPM1A: NovaScreen (NVS) Enzymatic Assay for human Protein Phosphatase, Mg2+/Mn2+ Dependent 1A (PPM1A) (AID 2283198)
In short: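 Cell-free recombinant PPM1A phosphatase assay with fluorescent substrate, read 1 h after dosing by electrophoretic mobility shift. Chemicals screened in duplicate at 25 uM, then in concentration-response up to 50 uM; loss of activity versus DMSO.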

[13] = biological target: human Mitogen- and Stress-activated Protein Kinase-1 (Msk1), RPS6KA5 (gene 9252) (UniProt O75582); assay: NVS_ENZ_hMsk1: NovaScreen (NVS) Enzymatic Assay for human Mitogen- and Stress-activated Protein Kinase-1 (Msk1) (AID 2283187)
In short: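 Recombinant kinase with fluorescent substrate; product separated by electrophoretic mobility shift, read 1 h after dosing. Screened in duplicate at 25 uM; hits (e.g. ≥30% inhibition) tested in concentration–response up to 50 uM. DMSO baseline.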

[14] = biological target: human NIMA (Never In Mitosis Gene A)-Related Kinase 2 (NEK2), NEK2 (gene 4751) (UniProt P51955); assay: NVS_ENZ_hNEK2: NovaScreen (NVS) Enzymatic Assay for human NIMA (Never In Mitosis Gene A)-Related Kinase 2 (NEK2) (AID 2283188)
In short: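 Cell-free NEK2 enzyme activity after 1 h exposure, read by fluorescence with electrophoretic mobility shift separating substrate and product. Primary screen in duplicate at 25 uM; actives then run as concentration series. Loss of signal versus DMSO scored.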

[15] = biological target: human Protein Tyrosine Phosphatase Non-receptor Type 1 (PTPN1), PTPN1 (gene 5770) (UniProt P18031); assay: NVS_ENZ_hPTPN1: NovaScreen (NVS) Enzymatic Assay for human Protein Tyrosine Phosphatase Non-receptor Type 1 (PTPN1) (AID 2283201)
In short: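 Cell-free fluorogenic-substrate activity assay on recombinant enzyme, read 1.33 h after dosing by fluorescence and electrophoretic mobility shift; loss of signal vs DMSO baseline. Primary screen in duplicate at 25 uM, hits then run in concentration-response up to 50 uM.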

C[N+](C)(C)Cc1ccccc1
AC50 [1]: 8.55 µM (active) and 5.15 µM (active)

Nc1ccc(N)cc1
AC50 [2]: 2500 nM (active)

N#Cc1ccccc1Cl
outcome [2]: inactive

O=C(O)CC(O)(CC(=O)O)C(=O)O
outcome [3]: inactive

CC(C)(C#N)N=NC(C)(C)C#N
AC50 [1]: 6.44 µM (active)

BrCCCCBr
AC50 [1]: 15.3 µM (active) | AC50 [2]: 4810 nM (active)

COC(=O)Nc1cccc(OC(=O)Nc2cccc(C)c2)c1
outcome [4]: inactive

OC[P+](CO)(CO)CO
AC50 [1]: 1.27 µM (active) and 3.16 µM (active) | AC50 [2]: 9040 nM (active)

CC1CC(=O)O1 (stereo unspecified)
outcome [2]: inactive

O=C(N[C@H]1CN2CCC1CC2)c1ccc2c(c1)OCCO2
outcome [5]: inactive | outcome [3]: inactive | outcome [6]: inactive | outcome [7]: inactive | outcome [8]: inactive | outcome [9]: inactive | outcome [10]: inactive | outcome [11]: inactive | outcome [2]: inactive | outcome [12]: inactive

Oc1c(Br)cc(Br)cc1Br
outcome [1]: inactive

CC(C)O.CC(C)O.OCCN(CCO)CCO.OCCN(CCO)CCO.[Ti]
AC50 [6]: 2.87 nM (active) | AC50 [7]: 6.24 nM (active) | AC50 [8]: 25000 nM (active) | AC50 [13]: 109 nM (active) | AC50 [14]: 17500 nM (active) | AC50 [9]: 2.29 nM (active) | AC50 [11]: 2.29 nM (active) | AC50 [15]: 4.38 nM (active)

CC(C)(c1ccccc1)c1cc(-n2nc3ccccc3n2)c(O)c(C(C)(C)c2ccccc2)c1
AC50 [1]: 1.24 µM (active)

O=c1oc2ccccc2c(O)c1C(CC(O)c1ccc(-c2ccc(Br)cc2)cc1)c1ccccc1 (stereo unspecified)
AC50 [1]: 0.436 µM (active) | outcome [2]: inactive

CC(C)[N+](=O)[O-]
outcome [2]: inactive

Oc1ccc(Cc2ccc(O)cc2)cc1
outcome [2]: inactive

[Cl][Sn]([c]1ccccc1)([c]1ccccc1)[c]1ccccc1
outcome [1]: inactive
